From PubChem BioAssay come the findings set out here.

Molecules are shown by their SMILES.

The target of test [1] is Tumor necrosis factor receptor superfamily member 10B (Homo sapiens) (UniProt O14763). Description: caspase-8 TRAIL sensitization, hit retest, confirmation, cell-based, NB7+caspase-8, with/without TRAIL, luminescence panel (AID 651596). The conditions noted are these: NB7 neuroblastoma + caspase-8, TRAIL sensitization, luminescence viability, with TRAIL, mean of runs, at 10 µM, stronger effect = higher value.

Assay in test [2]: as above
The note with it: NB7 neuroblastoma + caspase-8, without TRAIL, luminescence viability, without TRAIL, mean of runs, at 10 µM.

Sequence of Tumor necrosis factor receptor superfamily member 10B (Homo sapiens) (O14763 whole entry, looked up): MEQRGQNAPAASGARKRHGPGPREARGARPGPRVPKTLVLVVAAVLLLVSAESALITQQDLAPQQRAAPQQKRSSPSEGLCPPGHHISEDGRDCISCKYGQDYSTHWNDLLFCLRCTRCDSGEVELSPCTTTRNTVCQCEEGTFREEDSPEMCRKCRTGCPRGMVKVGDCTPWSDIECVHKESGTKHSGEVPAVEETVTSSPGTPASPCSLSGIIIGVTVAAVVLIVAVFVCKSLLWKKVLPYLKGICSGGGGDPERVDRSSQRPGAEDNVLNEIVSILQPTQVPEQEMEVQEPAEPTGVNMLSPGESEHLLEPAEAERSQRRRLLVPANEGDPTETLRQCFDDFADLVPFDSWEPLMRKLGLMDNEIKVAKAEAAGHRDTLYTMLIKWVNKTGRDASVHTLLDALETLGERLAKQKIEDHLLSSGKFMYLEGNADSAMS

In the case of `O=C(Nc1cccc(-c2ccc(N3CCCCC3)nn2)c1)C(F)(F)F`, the activity in test [1] and in test [2] was 95.2% each time.

On to `CC1(C)N=C(N)N=C(N)N1c1cccc(C#N)c1`, for which the activity came to 81.8% in test [1] and 86.1% in test [2].

For the compound `Cc1ccccc1-c1nnc(-c2cccc3ccccc23)o1`, the activity came out at 47% in test [1] and 32.4% in test [2].

As to `CN(C)c1cccc(/C=C(\C#N)c2ccccc2)c1`, the results for the activity in test [1] and in test [2] were 28.8% and 40.8%, respectively.

`O=C(Nc1ccc(O)cc1)c1ccc2c(c1)C(=O)N(Cc1ccccc1)C2=O`: the activity in test [1] stood at 60.9%; in test [2], 19.7%.

Take `COc1ccccc1-c1nnc(-c2ccc(C)cc2)o1`: the activity in test [1] came to 46.6%; in test [2] it was 43.5%.

On to `COc1ccc(/C=C\c2nc(=O)c3ccccc3o2)cc1`, for which the figures for the activity in test [1] and in test [2] were 72% and 69.6%, respectively.

As to `C=CCOC(=O)c1sc(NC(=O)c2ccco2)nc1C`, the activity is 39.1% in test [1] and 40.2% in test [2].

On to `CC(C)[C@@H](CO)NC(=O)c1ccc2c3n(nc2c1)-c1ccccc1CO3`, for which the activity amounted to 71.1% in test [1] and 71.6% in test [2].

Consider `COc1ccc(/C(N)=N/OC(=O)c2c(-c3ccccc3Cl)noc2C)cc1OC`, for which the activity amounted to 99.1% in test [1] and 98.8% in test [2].

For the compound `C#CC(=O)N(c1ccc(OC)c(OC)c1)C(C(=O)NC1CCCC1)c1cccs1` (configuration not stated), the activity in test [1] turned out to be 99.3%; in test [2], 99.5%.

On to `CCOc1ccc(/C=C2\CCc3ccccc3C2=O)cc1`, for which the results for the activity in test [1] and in test [2] were 83.2% and 79.2%, respectively.

`O=C(/C=C/c1cccnc1)/C=C/c1cccnc1`: the activity in test [1] amounted to 91.5%; in test [2] it was 69.7%.

Turning to `c1ccc(-c2cnc(-c3ccccc3)nn2)cc1`, the activity in test [1] came out at 64.9%; in test [2] it was 68.4%.

For `CC(C)(C)OC(=O)NCCCCCc1cn([C@@H](CO)C(=O)NCCCCCCCCCCC(=O)N2CCN(C(=O)OC(C)(C)C)CC2)nn1`, the activity was 61.7% in test [1] and 42.1% in test [2].

`COc1ccc(/C=C2\Oc3ccccc3C2=O)cc1`: the activity in test [1] was 76.7%; in test [2], 74.3%.

For `CCOc1cc(NC(=O)CCl)c(OCC)cc1NC(=O)CCl`, the activity in test [1] came out at 96.6%; in test [2], 98.5%.

`CCOC(=O)c1nn(-c2ccc3c(c2)OCCO3)cc1O`: the activity in test [1] was determined as 60%; in test [2], 57%.

Regarding `Cc1cc(C)cc(NC(=O)/C(C#N)=C/c2cn(CC(=O)NCc3ccco3)c3ccccc23)c1`, the activity is 62.1% in test [1] and 77.7% in test [2].

Regarding `N=c1n(CC(=O)c2ccc(Br)s2)c2ccccc2n1Cc1ccccc1`, the figures for the activity in test [1] and in test [2] were 20.9% and 20.6%, respectively.

Consider `CC(=O)Nc1nc2ccccc2n1CCOc1ccccc1`, for which the figures for the activity in test [1] and in test [2] were 45.6% and 49.5%, respectively.

`COc1ccc(C(=O)Nc2ccccc2C(=O)Nc2cccnc2)cc1`: the activity was 58.9% in test [1] and 55.5% in test [2].

Turning to `COc1ccccc1/C=C/C1(C(=O)NC2CCCC2)CC(=O)N1c1ccc(C)cc1` (configuration not stated), the activity was determined as 90.2% in test [1] and 88.8% in test [2].

For `COc1ccccc1C=NN=C(NN=Cc1ccccc1OC)NN=Cc1ccccc1OC`, the activity in test [1] was determined as 78%; in test [2], 65.6%.

On to `COc1cccc(NC(=O)Nc2nc(-c3ccc(OC)c(OC)c3)cs2)c1`, for which the activity amounted to 98.5% in test [1] and 99.2% in test [2].

For `CN(C(=O)c1ccccc1)c1nc2ccccc2s1`, the activity was found to be 84.3% in test [1] and 72.3% in test [2].

As for `Nc1nc2ccccc2n1C(=O)c1ccccc1`, the activity in test [1] came to 87.9%; in test [2], 85.9%.

Turning to `O=c1oc2c(O)cccc2cc1-c1nc2ccccc2[nH]1`, the activity in test [1] was 72%; in test [2], 68.8%.

Consider `CC(=O)c1ccccc1OCC(O)CN1CCN(CCN2C(=O)c3cccc4cccc(c34)C2=O)CC1` (configuration not stated), for which the activity was found to be 45.6% in test [1] and 16.4% in test [2].

Consider `COc1ccc2cc(-c3ccccc3)ncc2c1`, for which the activity came out at 63.8% in test [1] and 63.7% in test [2].

As for `CCOC(=O)N1CCN(C(=O)CSCC(=O)Nc2nc(-c3ccc(-c4ccccc4)cc3)cs2)CC1`, the activity in test [1] is 66.9%; in test [2], 68%.

Turning to `COc1ccc(C(=O)O/N=C(\N)Cc2ccc(Cl)cc2)cc1OC`, the activity in test [1] is 99.3%; in test [2] it was 95.8%.

Consider `O=C1C(=C(I)I)c2ccccc2-c2ccccc21`, for which the figures for the activity in test [1] and in test [2] were 38% and 99.6%, respectively.

With `Cn1c(/C=C/c2ccc([N+](=O)[O-])o2)nc2ccccc2c1=O`, the activity turned out to be 50.8% in test [1] and 73.9% in test [2].

`O=C(Nc1nnc(-c2ccccc2)o1)NC1CCCCC1`: the activity worked out at 34.9% in test [1] and 55.4% in test [2].

For the compound `C#Cc1ccc([C@@H]2C=C(C(=O)Nc3ccccc3)O[C@H](OCC)[C@H]2CCCO)cc1`, the activity in test [1] is 90.8%; in test [2], 91.5%.

On to `Cc1ccc(-c2nn(CC(=O)NCc3cc(-c4nn(C)c(=O)c5ccccc45)ccc3C)c(=O)c3ccccc23)cc1`, for which the activity amounted to 90.9% in test [1] and 35.5% in test [2].

With `O=C(CC(Nc1ccc(F)cc1)C(=O)O)c1ccccc1` (configuration not stated), the activity was 63.3% in test [1] and 53.1% in test [2].

Turning to `Cc1ccc2nc(-c3ccc(NC(=O)COC(=O)c4ccc(Br)o4)cc3)sc2c1`, the activity came out at 62% in test [1] and 67.4% in test [2].

In the case of `O=C(N/N=C1\CCc2ccccc21)c1ccccc1O`, the activity came out at 53.7% in test [1] and 62.4% in test [2].

In the case of `CN(C)c1ccc(-c2nc3ccccn3c2/N=C/c2ccc(Br)cc2)cc1`, the values for the activity in test [1] and in test [2] were 69.3% and 47%, respectively.

In the case of `COc1ccc2nc(-c3ccccc3)[nH]c2c1`, the results for the activity in test [1] and in test [2] were 57.3% and 65.5%, respectively.

Turning to `CN(C)S(=O)(=O)c1ccc(-c2cn3ccccc3n2)cc1`, the activity in test [1] amounted to 66.2%; in test [2], 73.5%.

With `FC(F)(F)c1nnc(-c2ccccc2)nc1Sc1ccc(Cl)cc1`, the activity was 42.7% in test [1] and 46.2% in test [2].

Regarding `O=S1(=O)CC(c2ccccc2)=NN=C(c2ccccc2)C1`, the activity amounted to 79% in test [1] and 75.8% in test [2].

As to `COc1ccc(C(=O)Nc2ccc3ccccc3c2)cc1`, the activity in test [1] stood at 76.8%; in test [2] it was 74.5%.

For the compound `O=c1[nH]c(/C=C/c2ccccc2F)nc2ccccc12`, the activity in test [1] is 86.9%; in test [2], 86.8%.

Take `CCCc1cc(=O)[nH]c(SCC(=O)c2c(N)n(C3CC3)c(=O)[nH]c2=O)n1`: the activity in test [1] is 80.3%; in test [2] it was 88.8%.

`O=C(Cn1ncc(Cl)c(Cl)c1=O)Nc1ccc2c(c1)OCO2`: the activity in test [1] and in test [2] was 99.5% each time.

With `Cc1cc(-c2csc3nc[nH]c(=S)c23)cc(C)c1C`, the activity came out at 79.3% in test [1] and 74.9% in test [2].

`COc1ccc(CC(N)c2csc(NC(=O)Nc3cccc(C(F)(F)F)c3)n2)cc1` (configuration not stated): the activity is 39.6% in test [1] and 87% in test [2].

`O=C(Nc1ccc(Cl)cn1)c1ccc2c(Cl)c3c(nc2c1)CCC3`: the activity in test [1] was 56.8%; in test [2], 56.3%.

Regarding `CCc1ccc(NC(=O)c2nc(S(=O)(=O)Cc3ccccc3)ncc2Cl)cc1`, the activity in test [1] came to 51.2%; in test [2] it was 86.6%.

On to `O=C(CCl)N=c1sccn1Cc1cccc2ccccc12`, for which the activity is 98.8% in test [1] and 99.1% in test [2].

Take `c1ccc(-c2cc3cc4c(cc3cn2)OCO4)cc1`: the activity was 43.8% in test [1] and 29% in test [2].

As to `c1ccc(-c2nnc3sc(CN4CCC5(CC4)OCCO5)cn23)cc1`, the activity is 57.7% in test [1] and 60.9% in test [2].
